This passage reports INHIBITION results from ChEMBL document CHEMBL4513216, “Probing the Open Global Health Chemical Diversity Library for Multistage-Active Starting Points for Next-Generation Antimalarials” (ACS Infect Dis, 2020).

About 8,600 (12%) of roughly 69,000 compounds showed an effect of 50% or more. For the sample, strong results were picked, then their nearest neighbours and some compounds at random.

The experiment relates to Plasmodium berghei. Nature of the experiment: Screen against P. berghei liver stage (PbLuc), transformed with Luciferase, at 10uM. Type of experiment: functional, HepG2. The conditions noted are these: tested at 10 uM.
With `Cc1ccccc1OCCN1CCN(Cc2cnn(CCO)c2)CC1`, the INHIBITION is recorded as 30.45%.

As to `COc1ccc(C(=O)NS(=O)(=O)c2cncc(Br)c2)c(OC)c1`, the INHIBITION is given as 29.4%.

For `CC(c1ccccc1)N(C)C(=O)CN1CCCc2cc(F)cc(F)c21` (stereo not given), the INHIBITION is 76.1%.

In the case of `Cc1c(Br)cccc1C(=O)NCC1CCNCC1`, the INHIBITION is reported as 39.7%.

On to `CN(CCC(F)(F)F)C(=O)C1CSCN1C(=O)C(C)(C)C` (stereo not given), for which the INHIBITION is 31.2%.

With `COc1cc(C)nc(N2CCN(Cc3nccn3C)CC2)n1`, the INHIBITION was determined as 41.4%.

For `Cc1nonc1OCCNC(=O)CCCc1ccc(Cl)cc1`, the INHIBITION is given as 57.8%.

As to `Cn1ncc(NCc2cccc(OCC(F)(F)F)c2)c(Cl)c1=O`, the INHIBITION was found to be 99.6%.

As to `CNC(=O)CN1CCC(OCc2ccc(Cl)c(Cl)c2)CC1`, the INHIBITION was 65.6%.

Consider `CCOc1ccccc1NC(=O)CN(C)Cc1ccccc1Cl`, for which the INHIBITION is 32%.

In the case of `COc1ccc(C(=O)n2nc(C)c(C)c2C)cc1`, the INHIBITION was 30.7%.

Consider `CCc1oc(C(=O)NC(C)c2ncn[nH]2)cc1CN1CCCC1` (stereo not given), for which the INHIBITION is recorded as 7.24%.

`CS(=O)(=O)NC[C@H]1OC[C@H]2CN(CCc3ccccc3)CC[C@H]21`: the INHIBITION is 2.7%.

Regarding `Cc1cccnc1[C@H](C)NC(=O)c1cccc(CC2CCNCC2)c1`, the INHIBITION is recorded as 15%.

As to `COc1cc(-c2n[nH]c(CN)n2)cc(OC)c1OC`, the INHIBITION is on record as -9.21%.

`Cc1nccn1CCC(=O)N1CCCN(c2ccccc2)CC1`: the INHIBITION is given as 28.7%.

Regarding `COCC(=O)N1CCN(S(=O)(=O)c2ccccc2)[C@H]2CS(=O)(=O)C[C@H]21`, the INHIBITION turned out to be 25.8%.

For `Cc1nc(CN(CCS(C)(=O)=O)C(C)C)no1`, the INHIBITION is given as 49.3%.

Take `CN(C)CCN1C(=O)C[C@@H]2[C@@H]1CCN2S(=O)(=O)c1ccccc1`: the INHIBITION was determined as -71.3%.

Consider `c1cnc(NC2COC3(CCN(Cc4cccs4)CC3)C2)nc1` (stereo not given), for which the INHIBITION was determined as -23.8%.

Take `COc1ccc(N2CCN(C(=O)NC(C)c3nncn3C)CC2)cc1` (stereo not given): the INHIBITION amounted to 19.4%.

As to `CCc1nc2ccccc2n1C(CC)C(=O)N(C)Cc1nc(C)c[nH]1` (stereo not given), the INHIBITION amounted to 12.9%.

As for `COc1cccnc1NC(=O)COc1ccc(F)cc1F`, the INHIBITION was 33.5%.

Regarding `COc1ccc(-n2cnnc2SCCC#N)cn1`, the INHIBITION is listed as 33.4%.

Take `Cc1cccc(N2CCN(CCC(=O)NCc3cnc(C)cn3)CC2)c1`: the INHIBITION was found to be 45.8%.

As for `O=C(CCO)N1CC2(CCN(c3ccccc3)C2)C1`, the INHIBITION amounted to 61.9%.

For `Cc1c(C)n(CC(O)CN2CCN(CCO)CC2)c2c(Cl)cccc12` (stereo not given), the INHIBITION is recorded as 28.6%.

Turning to `c1cc(-c2cn3nccc3nc2C2CCCCC2)nc(N2CCCC2)n1`, the INHIBITION stood at 82.7%.

Consider `CC(C)(C)CN1CCCC(c2nccnc2Nc2cnccn2)C1` (stereo not given), for which the INHIBITION is reported as 51.7%.

As for `O=C(CCCN1CCCCC1)N1CCN(C(=O)c2nc[nH]n2)CC1`, the INHIBITION was determined as -15.5%.

As to `Cc1nc(C2CCCN(C(=O)c3ccc(Cl)cn3)C2)no1` (stereo not given), the INHIBITION turned out to be -2.53%.

Take `CC(=O)c1cccc(NC(=O)Cn2cc(I)cn2)c1`: the INHIBITION is -1.58%.

For the compound `Fc1cnc(N2CCO[C@H]3CN(CC4CCC4)C[C@H]32)nc1`, the INHIBITION was 12.2%.

`Cc1nc(-c2ccc(F)c(F)c2)cc(C2CCNCC2)n1`: the INHIBITION is -2.09%.

For `CCOCc1cnc2n1CCN(Cc1scnc1C)C2C` (stereo not given), the INHIBITION stood at 20.1%.

In the case of `CN1CCN(Cc2ccccc2CNC(=O)c2ccc(Br)cc2F)CC1`, the INHIBITION is 30.8%.

As to `Cc1ccc(NC(=O)c2nc3c(s2)CCCN3C(=O)C2CC2)cn1`, the INHIBITION worked out at -0.804%.

Consider `COc1ccnc(N2CCN(C(=O)Cc3csc(C)n3)CC2)n1`, for which the INHIBITION is -55.4%.

Turning to `COC(=O)NCC(=O)N1CCC(c2cc3ccccc3[nH]2)CC1`, the INHIBITION stood at 62.9%.

For the compound `NC(=O)C1CCN(C(=O)NC2CCN(CC3CCCC3)C2)CC1` (stereo not given), the INHIBITION was 7.83%.

With `CC(C)Cc1noc(CN(C)c2ncccn2)n1`, the INHIBITION is recorded as -33.3%.

Consider `CC(C)n1cc(CN2CCCN(C(=O)COC3CCCC3)CC2)cn1`, for which the INHIBITION was 45.7%.

`CC(c1nnc(-c2cccs2)o1)N1CCn2c(nnc2C2CC2)C1` (stereo not given): the INHIBITION came to 51.5%.

Consider `Cc1cc(C2CCCN2C(=O)NCc2cccnc2OC(C)C)on1` (stereo not given), for which the INHIBITION is 29%.

For `CS(=O)(=O)CCN(CCc1cccc(F)c1)C1CC1`, the INHIBITION is on record as 30.9%.

Take `Cn1ccnc1CN1CCN2C[C@H](OCc3ccccc3)C[C@H]2C1`: the INHIBITION was -25.2%.

`CC(C)(C)CN1CC(COc2ccccc2)Oc2ccncc2S1(=O)=O` (stereo not given): the INHIBITION is 59.3%.

Regarding `COCCNC(=O)[C@@H]1C[C@H]2[C@H](CCN2c2cc(OC)ncn2)O1`, the INHIBITION stood at 7.53%.

On to `Cc1ccc(CN2Cc3nnn(C)c3C(COCc3ccccn3)C2)s1` (stereo not given), for which the INHIBITION is given as -37.9%.

For `CSCCN1C(=O)CC(C)(c2ccc(Br)cc2)C1=O` (stereo not given), the INHIBITION is on record as 42.1%.

Regarding `COc1ccc(C2=CCN(C(=O)CN(C)Cc3ccco3)CC2)cc1`, the INHIBITION is reported as 46.2%.

`CN1CCN(C2COC3(CCN(Cc4ccsc4)CC3)C2)CC1` (stereo not given): the INHIBITION is reported as 54.4%.

As to `CCn1cc(CNC(=O)C2CCCC2)cn1`, the INHIBITION stood at 38.3%.

`CNc1cccc(C2CCCN(C(=O)c3coc(C)n3)C2)n1` (stereo not given): the INHIBITION came to 41.2%.

Take `CNC(=O)c1cc2c(nc1N(C)C)CCN(S(=O)(=O)N(C)C)CC2`: the INHIBITION is listed as 44.8%.
